Screening results as filed in PubChem.
Hits are enriched below; roughly 19% of the tested compounds scored in any of these assays.
TDP1 cell noCPT – qHTS for Inhibitors of human tyrosyl-DNA phosphodiesterase 1 (TDP1): qHTS in cells in absence of CPT. DT40 Tdp1-/- hTDP1 cells, no CPT, ATP luminescence, 48 h. Potency, µM (series often up to 46.2 µM), without a hit: at the highest dose activity change, negative = growth inhibition, usual class: inhibitors. 15% of 420,000 active. AID 686978, 2013; also: potency is read from the fitted curve at half-maximal effect; nearly all actives have a fitted effect of over 55% in size
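Growth kinetics read by CellTiter-Glo luminescence after ≥48 hr at 37 °C. Cells: DT40 Tdp1-/- stably carrying human TDP1, 400 per well, compound exposure in the absence of CPT (DMSO vehicle).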
ELG1 DNA repair – blocks ELG1-dependent DNA repair in HEK293T cells | HEK293T ELG1-luciferase reporter, luminescence, 16 h; DNA damage induced by 5-fluorouridine | Potency, µM (top dose mostly 46.1 µM), for the others: top-dose activity change, negative = inhibition, hits mostly inhibitors | 2.3% of 330,000 active | AID 504467; also: potency is read from the fitted curve at half-maximal effect; nearly all actives have a fitted effect of over 55% in size
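Luminescence from the luciferase reporter, measured 30 min after ONE-Glo reagent at room temperature, was the read-out. Beforehand, 2,000 cells per well were exposed for 16 hr at 37 °C to 5-fluorouridine together with compound or vehicle.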
IL1B secr inh – inhibitors of inflammasome signaling (IL-1 beta secretion) | THP-1 LPS/ATP IL-1B secretion, AlphaLISA, 16 h; active compounds read low | activity change, % at 57.5 µM | 4.7% of 360,000 active; in the data active = activity change below about -50%; inconclusive = mostly about -30% to -49%
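THP-1 cells pretreated 1 hr with compounds (up to 57.5 uM final), then stimulated with LPS (250 ng/mL final) plus ATP (1.25 mM final); secreted IL-1B measured by AlphaLISA after 16 hr, decreased signal indicating inhibition.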
Giardia kill – Giardia lamblia killing. Giardia lamblia trophozoite viability. activity change, % at 7.66 µM, hits read low. 0.15% of 340,000 active; in the data active = activity change below about -80%; inconclusive = between about -30% and that limit;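 also: parasites exposed to compound for two days anaerobically before the ATP read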
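Giardia lamblia trophozoites (100 cells/well) were incubated with compounds for 48 h at 37 deg C under anaerobic conditions. Viability was read as ATP content by one-step luminescence after 15-30 min at room temperature.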
TDP1 cell CPT – DT40-hTDP1 cell growth loss with CPT | AID 686979 | 12% of 420,000 active | chicken DT40 Tdp1-/-;hTDP1 cells + 20 nM CPT, ATP luminescence, 48 h | Potency, µM (doses to about 46.2 µM), for the others: at the highest dose activity change, negative = growth inhibition, most hits filed as inhibitors; also: potency is read from the fitted curve at half-maximal effect; nearly all actives have a fitted effect of over 55% in size
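Chicken DT40 Tdp1-/- cells complemented with human TDP1, 400 cells/well, exposed to compounds plus 20 nM camptothecin for at least 48 h at 37 C; viability read as ATP content by CellTiter-Glo luminescence.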
TDP1 block – inhibitors of human tyrosyl-DNA phosphodiesterase TDP1 | Q9NUW8 | recombinant TDP1, AlphaScreen DNA substrate cleavage | Potency, µM (highest dose often 130 µM), inactives show top-dose activity change, negative = inhibition, actives largely listed as inhibitors | 0.28% of 350,000 active | AID 485290; also: potency is read from the fitted curve at half-maximal effect; nearly all actives have a fitted effect of over 40% in size
Target sequence (Q9NUW8 whole entry, looked up): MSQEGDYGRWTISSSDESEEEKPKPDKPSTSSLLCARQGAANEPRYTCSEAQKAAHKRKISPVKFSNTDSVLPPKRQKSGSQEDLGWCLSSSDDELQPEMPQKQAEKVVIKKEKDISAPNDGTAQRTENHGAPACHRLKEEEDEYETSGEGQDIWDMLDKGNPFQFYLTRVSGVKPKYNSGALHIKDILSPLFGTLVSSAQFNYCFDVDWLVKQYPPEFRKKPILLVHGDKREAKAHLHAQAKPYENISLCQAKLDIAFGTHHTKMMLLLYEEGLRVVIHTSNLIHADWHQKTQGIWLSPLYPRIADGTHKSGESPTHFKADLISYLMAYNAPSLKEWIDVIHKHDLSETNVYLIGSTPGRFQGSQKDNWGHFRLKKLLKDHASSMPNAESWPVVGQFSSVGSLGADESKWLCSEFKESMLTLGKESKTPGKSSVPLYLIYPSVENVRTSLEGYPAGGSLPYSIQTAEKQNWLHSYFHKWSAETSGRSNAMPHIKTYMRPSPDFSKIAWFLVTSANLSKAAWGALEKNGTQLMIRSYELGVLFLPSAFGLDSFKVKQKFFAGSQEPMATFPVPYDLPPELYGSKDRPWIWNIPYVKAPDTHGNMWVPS
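Signal: AlphaScreen proximity between streptavidin donor and anti-FITC acceptor beads on intact substrate. Reaction: Tdp1 1 nM, substrate 15 nM final, 5 min RT after 15 min compound preincubation.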
An asterisk follows results filed as active; [ ] = remark or other dose. Unless noted, calls follow the shape of the dose curve; as a rule, active = well fitted curve in the direction sought with a large enough effect; inconclusive = small, poorly fitted or top-dose-only effect, or another doubt; inactive = no such curve, though single readings can be large; an effect the other way counts as inactive or inconclusive. % is scaled to controls: 0 for no effect and ±100 for the full control effect.

For Cc1cccc2c(=O)n3c(cc12)-c1[nH]c2ccccc2c1CC3 the results were TDP1 cell noCPT inconclusive, IL1B secr inh -6, Giardia kill -7 and TDP1 cell CPT inconclusive.
Screening CC1(C)CC(=O)c2c(oc3c(Cl)cc(NS(=O)(=O)c4ccc(Cl)cc4)cc23)C1 returned TDP1 cell noCPT -27% and TDP1 cell CPT -26%.
CCOc1ccc(CCNC(=O)c2ccc3c(=O)n4c(nc3c2)CCCCC4)cc1 was read as TDP1 cell noCPT inconclusive, ELG1 DNA repair 16µM*, IL1B secr inh 7, Giardia kill -17, TDP1 cell CPT inconclusive and TDP1 block 1%.
O=C(CC1C(=O)NCCN1CC(c1ccccc1)c1ccccc1)NC1CC1 (stereo unspecified) was read as TDP1 cell noCPT -5%, ELG1 DNA repair -1%, IL1B secr inh 2, Giardia kill 23 and TDP1 cell CPT -16%.
Screening CN(C)c1ccc(CNS(=O)(=O)c2ccc(-c3cc(C(F)(F)F)on3)s2)cc1 returned TDP1 cell noCPT 7%, TDP1 cell CPT -5% and TDP1 block -3%.
Nc1ccn(CCCNCC(c2ccccc2)c2ccccc2)c(=O)n1 was read as TDP1 cell noCPT -26%, IL1B secr inh -4 and TDP1 cell CPT 1%.
`COC(=O)c1ccc(CSc2ccc3nnc(-c4ccc(OC)cc4)n3n2)o1` gave ELG1 DNA repair 18% and TDP1 block -3%.
`O=C(NCCCc1nc2ccccc2n1Cc1ccccc1Cl)C1CCCCC1` gave TDP1 cell noCPT 18µM*, TDP1 cell CPT 23µM* and TDP1 block 0%.
COc1cccc(C2=NN(C(=O)c3ccccc3)C(O)(C(F)(F)F)C2)c1 (stereo unspecified) was read as TDP1 cell noCPT 21µM*, ELG1 DNA repair -10%, IL1B secr inh -10, Giardia kill 4, TDP1 cell CPT 16µM* and TDP1 block 5%.
O=C(COC(=O)/C=C/c1ccc2ccccc2n1)NNC(=O)c1ccc([N+](=O)[O-])cc1 was read as TDP1 cell noCPT -9%, ELG1 DNA repair inconclusive, IL1B secr inh -53*, Giardia kill 14, TDP1 cell CPT 10% and TDP1 block -1%.
For COCCNc1nc(Oc2cccc(NC(C)=O)c2)c2sccc2n1 the results were TDP1 cell noCPT -23%, IL1B secr inh 26 and TDP1 cell CPT inconclusive.
`O=C(CSc1nnc(Cn2nnc3ccccc32)o1)N(Cc1ccc(Cl)cc1)c1ccccc1` gave TDP1 cell noCPT 7.3µM*, ELG1 DNA repair -21%, IL1B secr inh -52*, Giardia kill -14, TDP1 cell CPT 7.3µM* and TDP1 block 9%.
Screening Cc1occc1C(=O)N/N=C/C(Br)=C/c1ccccc1 returned TDP1 cell noCPT 12µM*, ELG1 DNA repair inconclusive, IL1B secr inh -78*, Giardia kill -8, TDP1 cell CPT 9.2µM* and TDP1 block 7%.
COc1ccc(NC(=O)c2cn(C)c(=O)c3cc(OC)c(OC)cc23)cc1OC was read as TDP1 cell noCPT -18%, ELG1 DNA repair -24%, IL1B secr inh 30, Giardia kill 4 and TDP1 cell CPT 16%.
COc1cc(C2CC(=O)N(Cc3cccc(F)c3)c3ccccc3S2)cc(OC)c1OC (stereo unspecified) was read as TDP1 block 0%.
COc1ccccc1S(=O)(=O)CC(O)COc1ccc(F)cc1Cl (stereo unspecified) was read as TDP1 cell noCPT -32%, ELG1 DNA repair 4%, IL1B secr inh -62*, Giardia kill 13, TDP1 cell CPT -9% and TDP1 block -3%.
For O=C(COc1ccccc1)Nc1cccc(S(=O)(=O)N2CCCC2)c1 the results were TDP1 cell noCPT -27%, ELG1 DNA repair 2%, IL1B secr inh -2, Giardia kill 8, TDP1 cell CPT -18% and TDP1 block -1%.
CC(C)N(C(=O)Cn1cc(S(=O)(=O)Cc2ccc(Cl)cc2)c2ccccc21)C(C)C was read as TDP1 cell noCPT inconclusive, TDP1 cell CPT inconclusive and TDP1 block -5%.
`CCOC(=O)c1ccc(NC(=O)CC2OCCN(CC)C2=O)cc1` (stereo unspecified) gave TDP1 cell noCPT 13µM*, ELG1 DNA repair inconclusive, IL1B secr inh 3, Giardia kill 2, TDP1 cell CPT 18µM* and TDP1 block -2%.
Screening CCN(C(=O)CCN1C(=O)/C(=C/c2ccccc2)SC1=S)C1CCS(=O)(=O)C1 (stereo unspecified) returned TDP1 cell noCPT inconclusive, ELG1 DNA repair -15%, IL1B secr inh -83*, Giardia kill 12, TDP1 cell CPT 18µM* and TDP1 block 6%.
CC1=C(C(=O)N(C(C)C)C(C)C)CC(CC(=O)NC2CCCCC2)C(=O)N1Cc1ccc(C(C)(C)C)cc1 (stereo unspecified) was read as TDP1 cell noCPT 21µM*, IL1B secr inh -30 and TDP1 cell CPT 15µM*.
For CC1CC=CC2C1C(=O)N(Cc1ccccc1)C2c1cccc([N+](=O)[O-])c1 (stereo unspecified) the results were Giardia kill inconclusive and TDP1 block 15%.
Cn1c(=O)c2cc(NC(=O)NCCc3cccs3)ccc2n1Cc1ccccc1 was read as TDP1 cell noCPT 26%, IL1B secr inh -9 and TDP1 cell CPT inconclusive.
CCN(CC)C(=O)CN1C(=O)COc2ccc(S(=O)(=O)N3CCOCC3)cc21 was read as TDP1 cell noCPT 0%, TDP1 cell CPT 4% and TDP1 block -2%.
For Cc1cc(C)n2nc(/C(C#N)=C/c3ccccn3)c(C#N)c2n1 the results were TDP1 cell noCPT 9.2µM*, ELG1 DNA repair -10%, IL1B secr inh -98*, Giardia kill -3, TDP1 cell CPT inconclusive and TDP1 block 0%.
O=C1CCSC2(C(=O)N(Cc3ccc(F)cc3)c3ccccc32)N1c1cccc(F)c1 (stereo unspecified) was read as TDP1 cell noCPT 3.7µM*, TDP1 cell CPT 5.2µM* and TDP1 block -3%.
